The text below walks through data of ChEMBL document CHEMBL2218924, “A broad activity screen in support of a chemogenomic map for kinase signalling research and drug discovery” (Biochem J, 2013).

The target in assay [1] is MAP kinase-activated protein kinase 2 (Homo sapiens) (UniProt P49137). The conditions noted are these: at 10 µM.
In assay [2] the target is MAP kinase-activated protein kinase 3 (Homo sapiens) (UniProt Q16644). The settings on record: at 10 µM.
Assay [3] deals with Serine/threonine-protein kinase MARK1 (Homo sapiens) (UniProt Q9P0L2). The settings on record: at 1 µM.
The target is the same in assay [4]. The settings on record: at 10 µM.
Assay [5] addresses Dual specificity mitogen-activated protein kinase kinase 1 (Homo sapiens) (UniProt Q02750). The settings on record: at 1 µM.
Assay [6] shares this target. The settings on record: at 10 µM.
The target of assay [7] is Maternal embryonic leucine zipper kinase (Homo sapiens) (UniProt Q14680). The conditions noted are these: at 1 µM.
The target is the same in assay [8]. The conditions noted are these: at 10 µM.
For assay [9], the target named is Misshapen-like kinase 1 (Homo sapiens) (UniProt Q8N4C8). The settings on record: at 1 µM.
Assay [10] has the same target. The conditions noted are these: at 10 µM.

Sequence of MAP kinase-activated protein kinase 3 (Homo sapiens) (Q16644 whole entry, looked up): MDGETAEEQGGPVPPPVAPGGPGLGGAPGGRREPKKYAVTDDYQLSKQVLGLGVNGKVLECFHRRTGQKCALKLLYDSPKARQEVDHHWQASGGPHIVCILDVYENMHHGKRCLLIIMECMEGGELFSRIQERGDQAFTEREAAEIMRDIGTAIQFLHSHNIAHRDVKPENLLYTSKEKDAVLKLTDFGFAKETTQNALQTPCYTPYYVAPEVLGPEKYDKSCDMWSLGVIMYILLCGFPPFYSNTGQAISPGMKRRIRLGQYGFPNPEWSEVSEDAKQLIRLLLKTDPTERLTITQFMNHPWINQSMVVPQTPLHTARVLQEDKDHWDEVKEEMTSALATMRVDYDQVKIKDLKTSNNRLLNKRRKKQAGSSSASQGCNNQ
Sequence of Dual specificity mitogen-activated protein kinase kinase 1 (Homo sapiens) (Q02750 whole entry): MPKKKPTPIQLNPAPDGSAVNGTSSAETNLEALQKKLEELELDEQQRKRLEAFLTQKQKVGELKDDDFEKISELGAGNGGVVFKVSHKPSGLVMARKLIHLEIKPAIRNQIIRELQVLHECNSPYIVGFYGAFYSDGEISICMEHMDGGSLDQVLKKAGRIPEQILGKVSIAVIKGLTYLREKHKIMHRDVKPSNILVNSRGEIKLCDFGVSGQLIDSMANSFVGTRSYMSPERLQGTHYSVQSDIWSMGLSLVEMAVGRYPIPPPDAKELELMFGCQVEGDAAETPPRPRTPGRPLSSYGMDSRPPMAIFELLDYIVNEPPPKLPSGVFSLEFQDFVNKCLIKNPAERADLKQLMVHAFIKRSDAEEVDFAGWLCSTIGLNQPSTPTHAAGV
Sequence of MAP kinase-activated protein kinase 2 (Homo sapiens) (P49137 whole entry, looked up): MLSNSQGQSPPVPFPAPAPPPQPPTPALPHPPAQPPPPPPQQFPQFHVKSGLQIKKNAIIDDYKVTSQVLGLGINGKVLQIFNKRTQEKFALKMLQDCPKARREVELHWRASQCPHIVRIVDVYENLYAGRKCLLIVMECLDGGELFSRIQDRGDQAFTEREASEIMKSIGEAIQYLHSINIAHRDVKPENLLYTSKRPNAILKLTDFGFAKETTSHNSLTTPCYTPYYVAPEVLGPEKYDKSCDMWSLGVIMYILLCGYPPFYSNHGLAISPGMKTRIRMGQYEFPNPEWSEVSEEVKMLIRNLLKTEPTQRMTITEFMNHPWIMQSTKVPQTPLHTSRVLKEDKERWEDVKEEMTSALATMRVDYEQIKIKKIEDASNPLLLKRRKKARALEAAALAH
Sequence of Serine/threonine-protein kinase MARK1 (Homo sapiens) (Q9P0L2 whole entry, looked up): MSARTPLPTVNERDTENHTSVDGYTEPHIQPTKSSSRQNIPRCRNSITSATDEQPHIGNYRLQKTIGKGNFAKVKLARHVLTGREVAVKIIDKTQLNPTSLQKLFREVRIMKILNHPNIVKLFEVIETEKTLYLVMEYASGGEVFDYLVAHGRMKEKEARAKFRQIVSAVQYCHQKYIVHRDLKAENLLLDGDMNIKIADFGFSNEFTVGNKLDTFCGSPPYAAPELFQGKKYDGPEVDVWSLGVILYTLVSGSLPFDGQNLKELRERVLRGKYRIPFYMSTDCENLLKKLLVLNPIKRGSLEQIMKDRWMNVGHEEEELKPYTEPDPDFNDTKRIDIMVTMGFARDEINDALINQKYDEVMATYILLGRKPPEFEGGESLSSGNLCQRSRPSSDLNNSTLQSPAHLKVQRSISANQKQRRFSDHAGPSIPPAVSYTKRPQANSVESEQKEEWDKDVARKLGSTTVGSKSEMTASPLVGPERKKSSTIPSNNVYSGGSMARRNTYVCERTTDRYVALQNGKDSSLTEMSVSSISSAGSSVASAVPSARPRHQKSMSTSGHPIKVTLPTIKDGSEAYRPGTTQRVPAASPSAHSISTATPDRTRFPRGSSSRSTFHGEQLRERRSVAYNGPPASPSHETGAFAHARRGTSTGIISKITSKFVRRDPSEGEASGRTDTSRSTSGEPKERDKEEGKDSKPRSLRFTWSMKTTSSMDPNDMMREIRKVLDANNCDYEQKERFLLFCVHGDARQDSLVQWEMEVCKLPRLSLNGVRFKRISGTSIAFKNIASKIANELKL
Sequence of Misshapen-like kinase 1 (Homo sapiens) (Q8N4C8 whole entry, looked up): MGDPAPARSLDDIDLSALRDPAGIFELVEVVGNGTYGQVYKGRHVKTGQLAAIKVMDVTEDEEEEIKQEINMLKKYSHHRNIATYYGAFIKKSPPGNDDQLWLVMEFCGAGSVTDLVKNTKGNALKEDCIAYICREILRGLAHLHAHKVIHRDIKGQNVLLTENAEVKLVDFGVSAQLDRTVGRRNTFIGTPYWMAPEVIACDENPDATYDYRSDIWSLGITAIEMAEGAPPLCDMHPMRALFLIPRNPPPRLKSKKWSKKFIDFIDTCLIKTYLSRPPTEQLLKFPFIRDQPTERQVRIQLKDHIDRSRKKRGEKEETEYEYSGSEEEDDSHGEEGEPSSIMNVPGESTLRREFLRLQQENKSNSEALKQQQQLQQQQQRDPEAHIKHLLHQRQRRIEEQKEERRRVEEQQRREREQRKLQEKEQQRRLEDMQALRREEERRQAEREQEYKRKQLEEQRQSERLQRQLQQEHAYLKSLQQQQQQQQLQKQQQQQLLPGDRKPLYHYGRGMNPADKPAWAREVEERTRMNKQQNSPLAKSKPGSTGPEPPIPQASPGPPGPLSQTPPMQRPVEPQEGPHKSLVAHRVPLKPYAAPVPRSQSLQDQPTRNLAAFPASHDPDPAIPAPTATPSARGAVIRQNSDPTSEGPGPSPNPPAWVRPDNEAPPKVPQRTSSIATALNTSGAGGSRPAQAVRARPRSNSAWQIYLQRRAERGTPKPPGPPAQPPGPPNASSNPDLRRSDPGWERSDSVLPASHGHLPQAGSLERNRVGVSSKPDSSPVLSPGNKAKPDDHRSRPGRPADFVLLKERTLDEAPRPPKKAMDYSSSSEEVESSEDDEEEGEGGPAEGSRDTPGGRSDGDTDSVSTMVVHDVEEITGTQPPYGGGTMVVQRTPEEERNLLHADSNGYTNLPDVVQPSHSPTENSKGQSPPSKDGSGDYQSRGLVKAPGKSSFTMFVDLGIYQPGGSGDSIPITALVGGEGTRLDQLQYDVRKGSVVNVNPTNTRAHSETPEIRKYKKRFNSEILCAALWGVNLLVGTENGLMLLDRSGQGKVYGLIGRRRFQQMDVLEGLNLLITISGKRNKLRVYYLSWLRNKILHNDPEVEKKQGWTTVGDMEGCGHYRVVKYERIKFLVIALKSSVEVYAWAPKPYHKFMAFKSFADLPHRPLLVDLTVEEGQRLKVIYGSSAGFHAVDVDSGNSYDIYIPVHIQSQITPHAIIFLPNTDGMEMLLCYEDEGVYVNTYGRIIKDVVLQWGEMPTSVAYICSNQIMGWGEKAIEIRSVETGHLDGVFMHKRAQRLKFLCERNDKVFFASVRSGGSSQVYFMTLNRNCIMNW
Sequence of Maternal embryonic leucine zipper kinase (Homo sapiens) (Q14680 whole entry, looked up): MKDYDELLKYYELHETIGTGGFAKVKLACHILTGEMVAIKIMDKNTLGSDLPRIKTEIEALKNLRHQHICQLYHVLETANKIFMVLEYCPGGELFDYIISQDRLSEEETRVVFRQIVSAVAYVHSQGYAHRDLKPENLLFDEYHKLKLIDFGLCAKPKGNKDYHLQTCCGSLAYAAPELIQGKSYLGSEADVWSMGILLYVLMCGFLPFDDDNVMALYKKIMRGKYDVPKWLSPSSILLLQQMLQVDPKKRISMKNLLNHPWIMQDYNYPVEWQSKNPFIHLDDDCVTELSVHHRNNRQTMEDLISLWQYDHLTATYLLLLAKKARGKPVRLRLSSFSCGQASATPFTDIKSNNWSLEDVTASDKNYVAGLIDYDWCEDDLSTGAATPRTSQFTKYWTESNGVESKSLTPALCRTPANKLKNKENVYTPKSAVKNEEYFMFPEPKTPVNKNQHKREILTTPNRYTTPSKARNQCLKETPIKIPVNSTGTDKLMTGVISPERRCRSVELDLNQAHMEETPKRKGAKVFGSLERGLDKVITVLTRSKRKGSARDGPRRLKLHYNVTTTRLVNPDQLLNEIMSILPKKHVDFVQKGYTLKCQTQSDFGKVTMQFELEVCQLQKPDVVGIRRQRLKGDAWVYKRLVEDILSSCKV

For the molecule `O=c1cc(-c2cccc3c2Sc2ccccc2S3)oc(N2CCOCC2)c1`, the residual activity in [1] was determined as 85%; in [2], 79%; in assay [3], 104%; in [4], 96%; in assay [5] it was 111%; in assay [6], 104%. For the same molecule, the residual activity in assay [7] was determined as 93%; in assay [8] it was 90%; in [9], 111%; in assay [10], 100%.

Take `N#C/C(=C(\N)Sc1ccc(N)cc1)c1ccccc1C(F)(F)F`: the residual activity in [1] came out at 69%; in assay [2], 88%; in assay [3], 72%; in assay [4], 54%; in [5] it was 104%; in [6], 101%. Also, the residual activity is 67% in assay [7], 62% in assay [8], 106% in assay [9] and 91% in assay [10].

Turning to `N#CC(C#N)=C(N)/C(C#N)=C/c1ccc(O)cc1`, the residual activity amounted to 87% in [1]; 89% in assay [3]; 75% in assay [4]; 70% in assay [7]; 78% in [8]; 89% in assay [9]. In addition, the residual activity in [10] stood at 88%.

On to `Cc1cc(Nc2nc(-c3ccccc3)nc3ccccc23)n[nH]1`, for which the residual activity is 66% in assay [3]; 26% in assay [4]; 67% in assay [6]; 46% in assay [7]; 7% in assay [8]; 61% in assay [9]. For the same molecule, in assay [10], the residual activity is 14%.

On to `COc1ccc(CNc2nc(N(CCO)CCO)nc3c2ncn3C(C)C)cc1`, for which the residual activity is 81% in [1]; 98% in assay [2]; 85% in assay [3]; 72% in assay [4]; 103% in assay [5]; 120% in assay [6]. Also, the residual activity is 77% in assay [7], 38% in assay [8], 103% in assay [9] and 92% in [10].

As to `c1ccc(-c2n[nH]cc2-c2ccnc3ccccc23)nc1`, the residual activity in assay [1] amounted to 109%; in assay [2], 125%; in assay [3], 93%; in [4] it was 81%; in assay [7], 97%; in assay [8], 82%. Besides, the figures for the residual activity in assay [9] and in assay [10] were 72% and 27%, respectively.

For the molecule `O=C1c2ccccc2-[n+]2ccc3c([nH]c4ccccc43)c21`, the residual activity in assay [1] is 98%; in [2], 89%; in [3] it was 80%; in [4], 77%; in assay [5], 97%; in [6] it was 110%. Moreover, the residual activity in assay [7] is 85%; in [8], 67%; in [9], 99%; in [10] it was 87%.

For the molecule `NC(=O)c1ccc2[nH]c(-c3ccc(Oc4ccc(Cl)cc4)cc3)nc2c1`, the residual activity in assay [1] is 126%; in [2] it was 127%; in [3], 85%; in assay [4], 70%; in assay [5] it was 91%; in assay [6] it was 111%. The residual activity in assay [7] came to 91%; in [8], 83%; in [9], 91%; in assay [10], 66%.

With `Nc1ccc2ncnc(NCCc3ccc(Oc4ccccc4)cc3)c2c1`, the residual activity was determined as 106% in assay [1]; 105% in assay [2]; 87% in assay [3]; 62% in [4]; 99% in assay [5]; 101% in assay [6]. The residual activity in assay [7] worked out at 63%; in assay [8], 40%; in assay [9], 101%; in [10], 82%.

In the case of `Cn1cc(/C=C2\C(=O)Nc3ccc(S(N)(=O)=O)cc32)c2ccccc21`, the residual activity stood at 71% in assay [1]; 88% in assay [2]; 23% in assay [3]; 7% in [4]; 42% in [5]; 19% in assay [6]. The residual activity in assay [7] came out at 42%; in [8] it was 51%; in [9], 56%; in assay [10], 61%.

Consider `CC(C)n1cnc2/c(=N/c3cccc(Cl)c3)nc(NCCO)[nH]c21`, for which the residual activity in assay [1] amounted to 92%; in assay [2], 116%; in assay [3], 50%; in assay [4], 26%; in assay [5], 81%; in assay [6], 91%. Further, the residual activity in assay [7] turned out to be 56%; in assay [8], 16%; in assay [9], 98%; in assay [10], 69%.

Regarding `Nc1nc(Nc2ccc(S(N)(=O)=O)cc2)nn1C(=S)Nc1c(F)cccc1F`, the residual activity in assay [1] is 9%; in assay [2] it was 41%; in assay [3] it was -1%; in assay [4], 0%; in [5], 16%; in assay [6], 6%. The residual activity was determined as 17% in assay [7], 24% in [8], 18% in assay [9] and 2% in assay [10].

With `Cc1cncc2cccc(S(=O)(=O)N3CCCN(C(=O)CN)C[C@H]3C)c12`, the residual activity in assay [1] was found to be 87%; in assay [3], 73%; in [4] it was 43%; in assay [7], 74%; in assay [8], 24%; in assay [9] it was 91%. The residual activity in assay [10] is 72%.

Consider `O=Nc1c(-c2c(O)[nH]c3ccccc23)[nH]c2ccccc12`, for which the residual activity amounted to 76% in assay [1]; 88% in [2]; 37% in assay [3]; 5% in assay [4]; 64% in assay [5]; 55% in assay [6]. The figures for the residual activity in assay [8], in assay [9] and in [10] were 7%, 54% and 10%, respectively.

Turning to `CC(=O)c1ccc(N2CCOCC2)cc1O`, the residual activity in assay [2] is 111%; in [3], 93%; in [4], 91%; in assay [5] it was 102%; in assay [7], 90%; in assay [8], 100%. The residual activity is 108% in assay [9] and 88% in assay [10].

Turning to `Oc1ccc(Nc2nc(-c3ccc(Cl)cc3)cs2)cc1`, the residual activity in [1] was determined as 71%; in assay [2], 116%; in assay [3], 104%; in assay [4] it was 93%; in [5] it was 106%; in assay [6], 112%. The residual activity in assay [7] is 114%; in assay [8], 100%; in [9] it was 104%; in assay [10], 83%.

As for `Cc1cccc(-c2[nH]c(C(C)(C)C)nc2-c2ccc3c(c2)OCO3)n1`, the residual activity is 96% in assay [1]; 85% in [3]; 77% in assay [4]; 96% in assay [6]; 75% in assay [7]; 103% in [8]. Moreover, the residual activity in assay [9] is 101%; in assay [10] it was 90%.

With `COc1ccc(OC)c2c(=S)c3ccccc3[nH]c12`, the residual activity came out at 89% in assay [2]; 87% in assay [3]; 74% in assay [4]; 114% in [5]; 110% in assay [6]; 102% in assay [7]. Further, the residual activity in assay [8] stood at 84%; in assay [9], 108%; in assay [10] it was 94%.
